According to the supplement of paper PMC10981050:
“And” between values parts separate entries of the source, which are not always exact repeats. Identical values can stand only once. Counter-ions that a name gives are not always drawn.

How the values were obtained:
Test in all cases: cell viability relative to vehicle control; higher = less cytotoxic
Details in all cases: 10 µM
[1] = system: K562
Procedure, shortened: (§1)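 CRISPR-edited mutant clones and isogenic wild-type clones from four leukaemia lines were screened against Selleck bioactive, kinase and epigenetic probe libraries, with identity-inconsistent compounds excluded. Each compound was acoustically dispensed at a single 10 µM dose into 384-well plates holding 2000 cells in 50 µL medium per well. After 48 h the supernatant was removed and CellTiter-Glo luminescence was read. Viability was expressed as percent of the on-plate vehicle control and analysed in Genedata Screener.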

[2] = system: MARIMO
Procedure, shortened: as §1

[3] = system: MOLM14
Procedure, shortened: as §1

[4] = system: OCI-AML2
Procedure, shortened: as §1

Row | SMILES | cell viability ([1]; SRSF2 genotype: SRSF2 P95H/wt) | cell viability ([1]; SRSF2 genotype: SRSF2 wt/wt) [%] | cell viability ([2]; SRSF2 genotype: SRSF2 P95H/wt) [%] | cell viability ([2]; SRSF2 genotype: SRSF2 wt/wt) [%] | cell viability ([3]; SRSF2 genotype: SRSF2 P95H/wt) [%] | cell viability ([3]; SRSF2 genotype: SRSF2 wt/wt) [%] | cell viability ([4]; SRSF2 genotype: P95H/wt) [%] | cell viability ([4]; SRSF2 genotype: wt/wt) [%]
1 | CCCCc1nc2cc(/C=C/C(=O)NO)ccc2n1CCN(CC)CC [SB939 (Pracinostat)] | 1.57% and 13.7% | 4.32 | 9.81 | 13.9 | 1.19 | 0.63 | 4.26 | 6.25
2 | COc1ccccc1OCCNCC(O)COc1cccc2[nH]c3ccccc3c12 (centres undefined) [Carvedilol] | 51.6% and 66.2% | 52.8 | 53 | 56.8 | 53.6 | 56.4 | 56.1 | 56.2
3 | CCCc1ccc(OCC(=O)N(Cc2nc(-c3cccnc3)no2)C(C)C)cc1 | 87.5% and 91.9% | 91.3 | 81.5 | 90.4 | 85.6 | 96 | 77.4 | 83.9
4 | O=c1[nH]c2ccccc2n1CCN1CCN(c2cccc(C(F)(F)F)c2)CC1 [Flibanserin] | 89.2% and 98.9% | 91.8 | 96.9 | 110 | 101 | 102 | 91 | 108
5 | O=C(Nc1cccc2cccnc12)c1ccc(N2C(=O)C3C4C=CC(C4)C3C2=O)cc1 (stereo not drawn) [IWR-1-endo] | 95.8% and 94% | 101 | 100 | 103 | 111 | 118 | 97.9 | 98.8
6 | COc1cc(-c2oc3cc(O)cc(O)c3c(=O)c2O)ccc1O [Isorhamnetin] | 87.2% and 88.3% | 86.6 | 83.4 | 92.4 | 71.8 | 79.4 | 81.1 | 89
7 | O=C1NC(=O)C(c2cnc3ccccn23)=C1c1cn2c3c(cc(F)cc13)CN(C(=O)N1CCCCC1)CC2 | 56.1% and 43.4% | 71.5 | 94.4 | 103 | 86.8 | 79.5 | 118 | 119
8 | Cc1ccc(N(CC2=NCCN2)c2cccc(O)c2)cc1 [Phentolamine Mesylate] | 93% and 101% | 92.5 | 90.3 | 95.2 | 102 | 103 | 102 | 86.7
9 | N=C(NOCC(O)CN1CCCCC1)c1cccnc1 (centres undefined) | 106% and 96.6% | 106 | 104 | 99.2 | 108 | 101 | 97.6 | 104
10 | CCCCCCCCCCCCCCCCCCCC(=O)O [Arachidic acid] | 95.7% and 93.1% | 98.9 | 96 | 96.3 | 96.1 | 103 | 103 | 109
11 | O=C(NC1(c2ccccc2)CC1)c1c(CN2CCC(N3CCCCC3)CC2)c(-c2cccc(C(F)(F)F)c2)nc2cc(Br)ccc12 | 8.23% and 19.8% | 11.8 | 66.8 | 58.4 | 64.9 | 71.4 | 1.08 | 24.1
12 | CC(=O)NS(=O)(=O)c1ccc(N)cc1 [Sulfacetamide Sodium] | 96.5% and 94.7% | 101 | 96.3 | 101 | 101 | 101 | 108 | 96.6
13 | CN1CCN(Cc2ccc(NC(=O)Nc3ccc(Oc4cc(NC(=O)C5CC5)ncn4)cc3)cc2C(F)(F)F)CC1 | 21.2% and 19% | 20.5 | 1.8 | 1.13 | 0.31 | 0.31 | 0.36 | 1.73
14 | CCCCCCCCCCCCCCCC(=O)N[C@@H](CCSC)C(=O)NCC(=O)N[C@@H](Cc1ccc(O)cc1)C(=O)N[C@@H](CCC(N)=O)C(=O)N[C@@H](CCCCN)C(=O)N[C@@H](CCCCN)C(=O)N[C@@H](CC(C)C)C(=O)N[C@@H](CCCNC(=N)N)C(=O)N[C@@H](CO)C(=O)N[C@@H](CCSC)C(=O)N[C@H](C(=O)N[C@@H](CC(=O)O)C(=O)N[C@@H](CCCCN)C(=O)N[C@@H](Cc1ccc(O)cc1)C(=O)N[C@@H](CCCNC(=N)N)C(=O)N[C@@H](CC(C)C)C(=O)O)[C@@H](C)O | 90.8% and 92.9% | 90 | 76.6 | 82.2 | 58.6 | 72.7 | 75.1 | 94.9
15 | Cc1ccccc1N1CCN(CCc2nnc3n2CCCC3)CC1 [Dapiprazole Hydrochloride] | 103% and 96% | 93.2 | 97.7 | 110 | 97 | 102 | 96.4 | 97.1
16 | O=C(CCCN1CCC(O)(c2ccc(Cl)cc2)CC1)c1ccc(F)cc1 [Haloperidol (Haldol)] | 87.7% and 94.9% | 94.5 | 73.9 | 85.3 | 84.8 | 91 | 84.2 | 91
17 | CC(=O)N[C@@H](CS)C(=O)O [Acetylcysteine] | 101% and 97.9% | 95.6 | 97.5 | 92.6 | 97 | 97.5 | 102 | 98
18 | CCN(CC)CCN(Cc1ccc(-c2ccc(C(F)(F)F)cc2)cc1)C(=O)Cn1c(SCc2ccc(F)cc2)nc(=O)c2c1CCC2 | 0.31% and 0.26% | 0.26 | 0.34 | 0.46 | 0.23 | 0.24 | 0.22 | 0.29
